In the library only some 8.1% were active in any assay of this set; here they are far more common.
KB-V1 MDR tox = kills drug-selected multidrug resistant KB-V1 cells. KB-V1 MDR cells viability, CellTiter-Glo, 72 h. Potency, µM (top dose mostly 46.1 µM), actives largely listed as cytotoxic. 400,000 tested, 3.4% active; note: nearly all actives have a fitted effect of over 60% in size
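Following 72 h at 37 degrees C with compound, KB-V1 cell viability was read by CellTiter-Glo luminescence, medium being phenol-red-free DMEM plus 10% FBS; concentration-response parameters came from normalized, curve-fitted qHTS data.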
SW480 rerep = induces DNA re-replication in SW480 colon adenocarcinoma cells. SW480 DNA re-replication, Hoechst DNA content imaging, 48 h. Potency, µM (top dose mostly 46.1 µM), most hits filed as activators. 340,000 tested, 1.8% active. AID 624297; note: nearly all actives have a fitted effect of over 55% in size
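Image-based DNA-content assay: after two days of treatment, nuclei were labelled with the DNA dye Hoechst and imaged, and hits were compounds raising the count of nuclei showing high fluorescence intensity.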
MCF10A rereplic = induces DNA re-replication in MCF 10a normal breast cells; Potency, µM (series often up to 46.1 µM), actives largely listed as activators; 350,000 tested, 2.9% active; MCF 10A DNA re-replication, Hoechst nuclear intensity, 48 h; note: nearly all actives have a fitted effect of over 50% in size
ELG1 DNA repair = blocks ELG1-dependent DNA repair in HEK293T cells; HEK293T ELG1-luciferase reporter, luminescence, 16 h; DNA damage induced by 5-fluorouridine; Potency, µM (titrated, usually from 46.1 µM), most hits filed as inhibitors; 330,000 tested, 2.3% active; AID 504467; note: nearly all actives have a fitted effect of over 55% in size
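DMSO vehicle served as the neutral condition. Each well held 2,000 cells given 5-fluorouridine plus compound; after 16 hr at 37 °C/5% CO2, ONE-Glo was added and luciferase measured 30 min later.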
KB-3-1 tox = KB-3-1 parental cell cytotoxicity. 400,000 tested, 1.4% active. KB-3-1 viability, CellTiter-Glo ATP luminescence, 72 h. Potency, µM (series often up to 46.1 µM), usual class: cytotoxic; note: nearly all actives have a fitted effect of over 60% in size
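Screening of KB-3-1 cells (DMEM, 10% FBS, phenol-red free) ran from lowest to highest compound concentration; after 72 h at 37 °C viability was read luminescently and curves fitted.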
ELG1 FLuc counter = luciferase inhibition in cell-free luciferin readout for ELG1 hits; shares compounds with ELG1 DNA repair; Potency, µM (series often up to 46.1 µM), usual class: inhibitors; AID 624247; cell-free firefly luciferase luminescence counter-screen, ViewLux; 350 tested, 3% active
ELG1 Luc conf = human ELG1 repair inhibition, luciferase-tagged ELG1 confirmation. HEK293T ELG1-luciferase levels, luminescence; cells co-treated with 5-fluorouridine. AID 624248. 670 tested, 68% active. shares compounds with ELG1 DNA repair. Potency, µM (titrated, usually from 46.1 µM), actives largely listed as inhibitors; note: nearly all actives have a fitted effect of over 55% in size
ELG1-Luc MMS = confirmation of human ELG1 repair inhibitors, MMS stimulated; shares compounds with ELG1 DNA repair; HEK293T luciferase-tagged ELG1 level, MMS stimulated; Potency, µM (series often up to 46.1 µM), usual class: inhibitors; 670 tested, 53% active; AID 624249; note: nearly all actives have a fitted effect of over 60% in size
ELG1 5FU viab = confirmation of ELG1 repair inhibitors: viability with 5FU; shares compounds with ELG1 DNA repair; cell viability with 5-FU, ELG1-dependent repair; Potency, µM (highest dose often 46.1 µM), usual class: cytotoxic; 670 tested, under 10 active;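 note: ELG1-luc HEK293T cells cotreated with 5-fluorouridine at 10 µM final; viability measured 16 h after compound addition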
ELG1 MMS viab = confirmation of ELG1 repair inhibitors: viability with MMS. shares compounds with ELG1 DNA repair. Cell viability with MMS, ELG1-dependent DNA repair. Potency, µM (highest dose often 46.1 µM), most hits filed as cytotoxic. 670 tested, 33% active. AID 624251;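 note: ELG1-luc HEK293T cells co-treated with 10 µM MMS; viability read 16 h after compound addition; nearly all actives have a fitted effect of over 60% in size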
Cell viab unstim = unstimulated viability counter-screen for ELG1 repair hits. 900 tested, 8% active. shares compounds with ELG1 DNA repair. Potency, µM (series often up to 45.9 µM), actives largely listed as cytotoxic. cell viability counter-screen, unstimulated, luminescence;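 note: compound exposure lasted 16 hours before reading; nearly all actives have a fitted effect of over 55% in size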
FLuc enzyme = firefly luciferase inhibition counter-screen; shares compounds with ELG1 DNA repair; purified firefly luciferase, luminescence counter-screen; Potency, µM (highest dose often 57.5 µM), usual class: inhibitors; 350 tested, 10% active
Hits are given with their value. Calls come from the whole dose curve; as a rule, active = well fitted curve in the direction sought with a large enough effect; inconclusive = small, poorly fitted or top-dose-only effect, or another doubt; inactive = no such curve, though single readings can be large; an effect the other way counts as inactive or inconclusive.

Screening COc1cc2cnc(-c3ccccc3)c(C(=O)c3ccc(OCc4ccccc4)cc3)c2cc1OC returned KB-V1 MDR tox inactive, SW480 rerep inactive, MCF10A rereplic inactive, ELG1 DNA repair 2.59µM, KB-3-1 tox inactive, ELG1 Luc conf 9.96µM, ELG1-Luc MMS 12.5µM, ELG1 5FU viab inconclusive, ELG1 MMS viab 11.2µM and Cell viab unstim inactive.
COC(=O)c1[nH]c2ccccc2c1NC(=O)CN1CCCCCC1 was read as KB-V1 MDR tox inactive, SW480 rerep inactive, MCF10A rereplic inactive, ELG1 DNA repair inconclusive and KB-3-1 tox inactive.
CCC1CCCCN1C(=O)COC(=O)c1cncc(Br)c1 (configuration not stated) was read as KB-V1 MDR tox inconclusive and KB-3-1 tox inactive.
O=C(NOCc1ccccc1)c1ccccc1 was read as KB-V1 MDR tox inactive, SW480 rerep inactive, MCF10A rereplic inactive, ELG1 DNA repair inconclusive, KB-3-1 tox inactive and Cell viab unstim inactive.
Screening O=C(N/N=C/c1ccc(N2CCOCC2)o1)c1ccccc1[N+](=O)[O-] returned KB-V1 MDR tox inactive, SW480 rerep inactive, MCF10A rereplic inconclusive, ELG1 DNA repair inactive and KB-3-1 tox inactive.
`C(=C\c1nc2ccccc2s1)/c1ccc2c(c1)OCO2` gave KB-V1 MDR tox inactive, KB-3-1 tox inconclusive, ELG1 FLuc counter 20µM, Cell viab unstim inactive and FLuc enzyme 0.18µM.
For O=C(NC1CCCCCCC1)c1cc(COc2ccc3ncccc3c2)on1 the results were KB-V1 MDR tox 1.84µM, SW480 rerep inactive, MCF10A rereplic inactive, ELG1 DNA repair 1.64µM, KB-3-1 tox 2.59µM, ELG1 FLuc counter inactive, ELG1 Luc conf 17.7µM, ELG1-Luc MMS 1.12µM, ELG1 5FU viab inactive, ELG1 MMS viab 1.41µM, Cell viab unstim inconclusive and FLuc enzyme inconclusive.
CCOc1ccc2nc(NCCCO)[nH]c2c1 was read as KB-V1 MDR tox inactive, SW480 rerep inactive, MCF10A rereplic inactive, ELG1 DNA repair inactive and KB-3-1 tox inactive.
For COc1ccc(C2(CO)OC(CO)C(O)C2O)cc1 (configuration not stated) the results were KB-V1 MDR tox inactive, SW480 rerep inactive, MCF10A rereplic inactive and KB-3-1 tox inactive.
CC(=O)Oc1c(C)cc(OCC(O)CNC(C)C)c(C)c1C (configuration not stated) was read as SW480 rerep inactive and MCF10A rereplic inactive.
`CN(C)c1ccc(/C=N/NC(=O)c2ccc(CN3C(=O)c4cccc5cccc3c45)cc2)cc1` gave ELG1 DNA repair inactive.
Cc1cccc(Cn2cc(SCC(=O)Nc3nccs3)c3ccccc32)c1 was read as KB-V1 MDR tox inactive, SW480 rerep inactive, MCF10A rereplic inactive, ELG1 DNA repair inconclusive, KB-3-1 tox inactive, ELG1 FLuc counter inactive, Cell viab unstim inactive and FLuc enzyme 2.9µM.
Screening Cc1cccc(COc2ccc(-c3cc(C(F)(F)F)n4nc(C)cc4n3)cc2)c1 returned KB-V1 MDR tox inactive and KB-3-1 tox inactive.
For CCOc1ccc(-n2cc(C(=O)Nc3cccc(OC)c3)c3cc(OC)c(OC)cc3c2=O)cc1 the results were KB-V1 MDR tox inactive, SW480 rerep inactive, MCF10A rereplic inactive, ELG1 DNA repair inconclusive, KB-3-1 tox inconclusive, ELG1 FLuc counter inactive, ELG1 Luc conf 11µM, ELG1-Luc MMS 25µM, ELG1 5FU viab inconclusive, ELG1 MMS viab inactive, Cell viab unstim inactive and FLuc enzyme inactive.
For COc1ccccc1NC(=O)Nc1nc(CC(=O)Nc2ccc(F)c(F)c2)cs1 the results were KB-V1 MDR tox inactive, SW480 rerep inactive, MCF10A rereplic inconclusive, ELG1 DNA repair 4.6µM, KB-3-1 tox inconclusive, ELG1 Luc conf 22µM, ELG1-Luc MMS inactive, ELG1 5FU viab inactive, ELG1 MMS viab inactive and Cell viab unstim inconclusive.
For Cc1ccc(NC2=NC3(CCCC3)N=C(N)N2)c(C)c1 the results were KB-V1 MDR tox inactive, SW480 rerep inconclusive, MCF10A rereplic inactive, ELG1 DNA repair inactive and KB-3-1 tox 4.11µM.
Cc1ccc(-c2nc(NC(=O)c3cc(C(C)(C)C)nn3C)sc2C)cc1Cl was read as KB-V1 MDR tox inconclusive, SW480 rerep inactive, MCF10A rereplic inactive, ELG1 DNA repair 4.6µM, KB-3-1 tox inconclusive, ELG1 Luc conf inconclusive, ELG1-Luc MMS inactive, ELG1 5FU viab inactive, ELG1 MMS viab inconclusive and Cell viab unstim inconclusive.
`CCN(CC(=O)Nc1c(F)cccc1F)C(=O)c1cccc(S(=O)(=O)N(C)c2ccccc2)c1` gave KB-V1 MDR tox inactive, SW480 rerep inactive, MCF10A rereplic inactive, ELG1 DNA repair inactive and KB-3-1 tox inactive.
For CCOC(=O)N1CCN(C(=O)c2ccc3c(c2)N=C(C)c2cc(Cl)ccc2S3)CC1 the results were KB-V1 MDR tox inactive, SW480 rerep inactive, MCF10A rereplic inactive, ELG1 DNA repair 3.7µM, KB-3-1 tox inconclusive, ELG1 Luc conf 8.9µM, ELG1-Luc MMS inconclusive, ELG1 5FU viab inconclusive, ELG1 MMS viab inconclusive and Cell viab unstim inconclusive.
`O=C(Nc1ccc(Oc2nnc(-c3ccccc3)c3ccccc23)cc1)c1ccccc1` gave KB-V1 MDR tox inactive, SW480 rerep inactive, MCF10A rereplic inactive, ELG1 DNA repair 23µM and KB-3-1 tox inactive.
For COc1ccccc1/C=C/c1nc2ccccc2o1 the results were KB-V1 MDR tox inactive, KB-3-1 tox inconclusive and Cell viab unstim inactive.
For Cc1cccc(/C=C/c2onc(C)c2S(=O)(=O)N2CCC(C(=O)N3CCCCC3)CC2)c1 the results were KB-V1 MDR tox inactive, SW480 rerep inactive, MCF10A rereplic inactive, ELG1 DNA repair 2.9µM, KB-3-1 tox inactive, ELG1 Luc conf 2.2µM, ELG1-Luc MMS inconclusive, ELG1 5FU viab inconclusive, ELG1 MMS viab inactive and Cell viab unstim inactive.

Screening results (PubChem)
